The record followed here is ChEMBL document CHEMBL4513141, “CO-ADD screening of NIH (USA) - Clinical Collection” (2021).

For orientation: Inhibition means the drop in the measured response relative to a control, in per cent.

Results with a measured potency or affinity are listed apart.

Experiment [1] deals with Klebsiella pneumoniae. The following applies: Concentration 20 uM; ASSAY_TEST Inhibition of Bacterial Growth; detection method Absorption (OD600); MEDIA CAMHB; plate type 384well; NBS; CORNING #3640; time 18 hr.
In experiment [2] the test system is Candida albicans. The following applies: 20 µM.
Experiment [3] deals with Cryptococcus neoformans. The following applies: Concentration 20 uM; ASSAY_TEST Inhibition of Fungal Growth; detection method Resazurin; Absorption (OD600-OD570); plate type 384well; NBS; CORNING #3640. For orientation: Resazurin is reduced to fluorescent resorufin, in cell work by metabolically active cells.

Turning to `CCN1CC(CCN2CCOCC2)C(c2ccccc2)(c2ccccc2)C1=O.Cl` (stereo not drawn), the Inhibition was 1.35% in experiment [1], 4.41% in experiment [2] and -0.87% in experiment [3].
On the same counts, the results for `CC1=C(C(=O)O)N2C(=O)[C@@H](NC(=O)[C@H](N)c3ccccc3)[C@H]2SC1.O` [CEPHALEXIN] are 2.49%, 2.01% and 4.2%.
The matching figures for `O=c1cnn([C@@H]2O[C@H](CO)[C@@H](O)[C@H]2O)c(=O)[nH]1` [6-AZAURIDINE]: 4.69%, 7.12% and 7.24%.
Take `Sc1ncnc2nc[nH]c12` [MERCAPTOPURINE ANHYDROUS]: the figures for the Inhibition in experiment [1], in experiment [2] and in experiment [3] were 7.84%, 11.2% and -0.87%, respectively.
In the case of `C#C[C@]1(O)CC[C@H]2[C@@H]3CCC4=Cc5oncc5C[C@]4(C)[C@H]3CC[C@@]21C` [DANAZOL], the Inhibition in experiment [1] is 2.6%; in experiment [2], 6.36%; in experiment [3] it was 0.96%.
For `OCCN1C[C@H](O)[C@@H](O)[C@H](O)[C@H]1CO` [MIGLITOL], the Inhibition in experiment [1] is 11.67%; in experiment [2], 2.16%; in experiment [3], 1.09%.
On the same counts, the results for `O=C(O)CCNC(=O)c1ccc(N=Nc2ccc(O)c(C(=O)O)c2)cc1` are 9.82%, 4.41% and -5.87%.
On to `Cc1ncc([N+](=O)[O-])n1CC(O)CCl` (stereo not drawn) [ORNIDAZOLE], for which the Inhibition in experiment [1] is 14.36%; in experiment [2] it was 2.15%; in experiment [3], -1.25%.
As for `COc1cc2nc(N(C)CCCNC(=O)C3CCCO3)nc(N)c2cc1OC` (stereo not drawn) [ALFUZOSIN], the results for the Inhibition in experiment [1], in experiment [2] and in experiment [3] were -2.08%, -0.8% and -5.01%, respectively.
For the compound `CC(C(=O)O)c1cccc(C(=O)c2ccccc2)c1` (stereo not drawn) [KETOPROFEN], the results for the Inhibition in experiment [1], in experiment [2] and in experiment [3] were 8.94%, 5.45% and -5.87%, respectively.
`O=C1C(c2c(O)[nH]c3ccccc23)=Nc2ccccc21`: the Inhibition in experiment [1] is 6.26%; in experiment [2], 9.69%; in experiment [3], -4.77%.
As for `COc1cc(OC)c(C(=O)CCCN2CCCC2)c(OC)c1.Cl`, the Inhibition is 10.87% in experiment [1], 3.75% in experiment [2] and -6.77% in experiment [3].
On the same counts, the results for `N[C@@H](Cc1cc(I)c(Oc2cc(I)c(O)c(I)c2)c(I)c1)C(=O)O` [LEVOTHYROXINE] are 0.79%, 21.1% and -5.43%.
Take `CC1(C)C[C@@H]1C(=O)N/C(=C\CCCCSC[C@H](N)C(=O)O)C(=O)[O-].[Na+]` [CILASTATIN SODIUM]: the figures for the Inhibition in experiment [1], in experiment [2] and in experiment [3] were -2.84%, 5.18% and -1.08%, respectively.
On to `CN1CCN(CCCN2c3ccccc3Sc3ccc(C(F)(F)F)cc32)CC1.Cl.Cl` [TRIFLUOPERAZINE HYDROCHLORIDE], for which the Inhibition in experiment [1] was 10.06%; in experiment [2] it was 2.94%; in experiment [3] it was -7.04%.
Turning to `O=C(O)CCc1nc(-c2ccccc2)c(-c2ccccc2)o1` [OXAPROZIN], the Inhibition is 16.28% in experiment [1], 18.9% in experiment [2] and -4.51% in experiment [3].
The matching figures for `CC(Cc1ccccc1)(NC(=O)CN)c1ccccc1.Cl` (stereo not drawn) [REMACEMIDE HYDROCHLORIDE]: 8.63%, 4.18% and -7.79%.
On the same counts, the results for `O=C(O)c1cccnc1` [NIACIN] are 4.99%, 2.72% and -3.83%.
On to `O=C(O)c1cc(/N=N/c2ccc(S(=O)(=O)Nc3ccccn3)cc2)ccc1O` [SULFASALAZINE], for which the Inhibition in experiment [1] came out at 2.94%; in experiment [2] it was 8.72%; in experiment [3], 5.13%.
The matching figures for `CC1=C(CC(=O)O)c2cc(F)ccc2/C1=C\c1ccc([S+](C)[O-])cc1` (stereo not drawn): 14.02%, 3.98% and -1.21%.
On the same counts, the results for `CCC(=O)O[C@]1(C(=O)SCF)[C@H](C)C[C@H]2[C@@H]3C[C@H](F)C4=CC(=O)C=C[C@]4(C)[C@@]3(F)[C@@H](O)C[C@@]21C` [FLUTICASONE PROPIONATE] are 6.12%, 10.1% and -1.8%.
`C/C=C1/[C@H]2C=C(C)C[C@]1(N)c1ccc(O)nc1C2`: the Inhibition is 13.99% in experiment [1], 2.85% in experiment [2] and -7.02% in experiment [3].
On the same counts, the results for `CNCC[C@@H](Oc1ccccc1C)c1ccccc1.Cl` [ATOMOXETINE HYDROCHLORIDE] are 2.35%, 3.59% and 5.55%.
Take `Cl.Clc1cccc(Cl)c1NC1=NCCN1` [CLONIDINE HYDROCHLORIDE]: the figures for the Inhibition in experiment [1], in experiment [2] and in experiment [3] were 4.94%, 3.3% and -10.31%, respectively.
As to `CCC(CO)NCCNC(CC)CO` (stereo not drawn), the Inhibition is 10.98% in experiment [1], 2.36% in experiment [2] and -1.69% in experiment [3].
As for `NC(=O)c1cccnc1` [NIACINAMIDE], the Inhibition was 11.31% in experiment [1], 2.62% in experiment [2] and -0.49% in experiment [3].
